From PubChem BioAssay come the findings set out here.

For assay [1], the target named is 6-phosphogluconate dehydrogenase, decarboxylating (Homo sapiens) (UniProt P52209). The assay can be described thus: 6PGD enzyme inhibitors, primary screen, biochemical, human, recombinant enzyme, NADPH absorbance (AID 1159550;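 active = at least 20% inhibition of 6-phosphogluconate dehydrogenase activity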). As to conditions: recombinant 6PGD, NADPH absorbance 341 nm; at 10 µM; stronger effect = higher value.
A short description of assay [2]: differential killing of epithelial or mesenchymal cells, primary screen, imaging, PC-3E GFP, TEM4-18 mCherry, co-culture (AID 1345086).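 For all read-outs here: cells exposed to compound for 72 h before imaging.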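 For red/green cell ratio (normalised): normalised mesenchymal count divided by normalised epithelial count so high means epithelial killing.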 Particulars: imaging cell counts, at 1 µM; for red/green cell ratio (normalised): actives lie on both sides.
Assay [3] relates to Aerobactin synthetase IucA (Klebsiella pneumoniae hvKP1). The assay can be described thus: Biochemical IucA enzyme inhibition primary screen of the Spectrum library (AID 1346200; call rule not given here;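 note: 100% = wells without compound and 0% = wells lacking enzyme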). As to conditions: malachite green pyrophosphate, A620, at 8 µM, stronger effect = lower value.
In assay [4] the target is Mitogen-activated protein kinase 7 (Homo sapiens) (UniProt Q13164). The assay can be described thus: ERK5 transactivation activators in reporter cells, primary screen, cell-based, HTS (AID 1508626;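 active = luciferase signal above three times the same-plate solvent-only control wells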;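 note: luciferase driven by Gal4-ERK5 fusion binding five Gal4 sites before minimal TATA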). As to conditions: HeLa Gal4-ERK5 transactivation, 18 h, at 5 µM, stronger effect = higher value.
Chain of Mitogen-activated protein kinase 7 (Homo sapiens) (Q13164 whole entry, looked up, the tested form may be a part): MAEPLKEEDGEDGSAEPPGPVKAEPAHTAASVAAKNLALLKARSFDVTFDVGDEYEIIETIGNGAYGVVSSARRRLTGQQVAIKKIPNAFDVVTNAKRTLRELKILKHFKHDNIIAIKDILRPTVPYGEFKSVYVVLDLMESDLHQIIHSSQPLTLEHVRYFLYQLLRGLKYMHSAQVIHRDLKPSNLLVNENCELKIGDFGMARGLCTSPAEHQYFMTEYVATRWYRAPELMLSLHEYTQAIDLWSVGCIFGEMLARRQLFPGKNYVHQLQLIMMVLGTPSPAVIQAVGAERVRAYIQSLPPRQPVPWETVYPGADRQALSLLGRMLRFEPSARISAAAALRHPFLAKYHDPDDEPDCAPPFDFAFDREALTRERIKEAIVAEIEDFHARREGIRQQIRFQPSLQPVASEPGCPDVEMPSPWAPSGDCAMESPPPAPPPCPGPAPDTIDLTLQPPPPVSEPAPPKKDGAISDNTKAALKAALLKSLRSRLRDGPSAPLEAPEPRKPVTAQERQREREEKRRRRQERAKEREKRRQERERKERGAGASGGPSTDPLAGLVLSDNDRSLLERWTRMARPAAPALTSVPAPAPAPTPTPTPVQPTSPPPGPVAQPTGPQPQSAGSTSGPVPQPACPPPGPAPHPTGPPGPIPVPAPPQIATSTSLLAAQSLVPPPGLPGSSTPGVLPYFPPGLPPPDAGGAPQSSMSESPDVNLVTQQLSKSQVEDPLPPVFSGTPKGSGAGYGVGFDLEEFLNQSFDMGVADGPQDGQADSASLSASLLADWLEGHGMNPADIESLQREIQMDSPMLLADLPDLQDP
Setting [5] is: measured here: epithelial PC-3E GFP cell survival.
Setting [6] is: measured here: mesenchymal TEM4-18 mCherry cell survival.
Setting [7] is: counts scaled to control wells, 1 = unselective.

By inhibition is commonly meant the drop in the measured response relative to a control, in per cent.

SMILES strings stand for the structures. The source made the active and inactive calls.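 Rule for the calls, unless noted: active = compounds killing one labelled cell type while sparing the other, by normalised counts and ratio limits, not self-fluorescent; inactive = the rest.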

Chain of 6-phosphogluconate dehydrogenase, decarboxylating (Homo sapiens) (P52209 whole entry, looked up): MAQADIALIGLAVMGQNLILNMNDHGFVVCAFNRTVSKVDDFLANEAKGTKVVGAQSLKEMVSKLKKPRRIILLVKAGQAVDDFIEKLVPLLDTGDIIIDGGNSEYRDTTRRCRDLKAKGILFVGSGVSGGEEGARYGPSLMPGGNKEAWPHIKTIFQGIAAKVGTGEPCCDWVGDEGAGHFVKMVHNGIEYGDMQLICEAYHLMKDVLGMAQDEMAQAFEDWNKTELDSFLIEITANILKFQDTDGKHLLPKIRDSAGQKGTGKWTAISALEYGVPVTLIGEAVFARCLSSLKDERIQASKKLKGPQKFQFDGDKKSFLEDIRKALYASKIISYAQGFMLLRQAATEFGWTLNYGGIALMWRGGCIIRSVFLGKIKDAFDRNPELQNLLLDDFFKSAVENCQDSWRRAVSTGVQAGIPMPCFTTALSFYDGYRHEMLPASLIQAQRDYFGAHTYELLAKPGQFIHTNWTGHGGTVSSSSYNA

On to `COc1cc2c(cc1-c1cc3cc4ccoc4cc3oc1=O)OCO2`, for which the inhibition in assay [1] was 0.213% (inactive). Moreover, the red/green cell ratio (normalised) in assay [2] was 0.88 (inactive). Besides, the normalised cell number in assay [2] (setting [5]) was 0.99; in assay [2] (setting [6]), 0.87. Moreover, the activity remaining in assay [3] is 113% (inactive). Further, the luciferase signal in assay [4] was 44 AU (inactive).
For `NC(=O)c1ccc(N)nc1`, in assay [1], the inhibition was 1.26% (inactive). Moreover, the red/green cell ratio (normalised) in assay [2] is 0.93 (inactive). The normalised cell number in assay [2] (setting [5]) is 1.22; in assay [2] (setting [6]), 1.14. For the same compound, the activity remaining in assay [3] is 120% (inactive). Moreover, the luciferase signal in assay [4] was 24 AU (inactive).
Regarding `NCC(=O)c1ccccc1`, the inhibition in assay [1] was -6.79% (inactive). Also, in assay [2], the red/green cell ratio (normalised) was 0.98 (inactive). The normalised cell number in assay [2] (setting [5]) stood at 1.03; in assay [2] (setting [6]), 1.02. In addition, in assay [3], the activity remaining is 114% (inactive). The luciferase signal in assay [4] was 56 AU (inactive).
`CC(C)=CCCC1(C)C=Cc2c(O)c3c(c(CC=C(C)C)c2O1)OC12C(=CC4CC1C(C)(C)OC2(C/C=C(/C)C(=O)O)C4O)C3=O` (stereo not drawn): in assay [1], the inhibition is 3.01% (inactive). For the same compound, the red/green cell ratio (normalised) in assay [2] is 0.97 (inactive). Besides, the values for the normalised cell number in assay [2] (setting [5]) and in assay [2] (setting [6]) were 0.89 and 0.87, respectively. The activity remaining in assay [3] is 106% (inactive). The luciferase signal in assay [4] is 88 AU (inactive).
As for `COc1cc(OC)c2c(c1)O[C@H](c1ccc(OC)c(OC)c1)[C@@H](O)C2`, in assay [1], the inhibition was 14.9% (inactive). Also, in assay [2], the red/green cell ratio (normalised) is 0.81 (inactive). Besides, the normalised cell number was determined as 0.96 in assay [2] (setting [5]) and 0.78 in assay [2] (setting [6]). Further, in assay [3], the activity remaining was 111% (inactive). In assay [4], the luciferase signal was 32 AU (inactive).
On to `COc1ccc(C(=O)O)cc1OC`, for which the inhibition in assay [1] is 7.84% (inactive). For the same compound, the red/green cell ratio (normalised) in assay [2] is 0.77 (inactive). Further, the normalised cell number in assay [2] (setting [5]) worked out at 1.22; in assay [2] (setting [6]) it was 0.94. In assay [3], the activity remaining is 78.5% (inactive). Moreover, the luciferase signal in assay [4] was 40 AU (inactive).
In the case of `COc1c2c(cc3c1OCO3)CC[N+](C)=C2`, the inhibition in assay [1] was 8.25% (inactive). Moreover, the red/green cell ratio (normalised) in assay [2] (setting [7]) was 1.03 (inactive). Besides, the normalised cell number was found to be 0.97 in assay [2] (setting [5]) and 1 in assay [2] (setting [6]). Further, the activity remaining in assay [3] is 99.6% (inactive). For the same compound, in assay [4], the luciferase signal is 20 AU (inactive).
With `COc1cccc(C=O)c1OC`, the inhibition in assay [1] is 7.48% (inactive). In addition, the red/green cell ratio (normalised) in assay [2] (setting [7]) was 1.04 (inactive). Also, the normalised cell number in assay [2] (setting [5]) was found to be 0.98; in assay [2] (setting [6]), 1.02. Moreover, the activity remaining in assay [3] is 93.4% (inactive). For the same compound, in assay [4], the luciferase signal is 60 AU (inactive).
Take `C/C=C/c1ccc2c(c1)OCO2`: in assay [1], the inhibition was -4.44% (inactive). For the same compound, the red/green cell ratio (normalised) in assay [2] is 0.96 (inactive). Moreover, the normalised cell number in assay [2] (setting [5]) was determined as 1.11; in assay [2] (setting [6]) it was 1.06. For the same compound, the activity remaining in assay [3] is 80.6% (inactive). The luciferase signal in assay [4] is 296 AU (active).
As to `CC(=O)CC1CCCCN1` (stereo not drawn), in assay [1], the inhibition was 16.3% (inactive). For the same compound, the red/green cell ratio (normalised) in assay [2] (setting [7]) is 1.09 (inactive). Also, the normalised cell number came out at 0.99 in assay [2] (setting [5]) and 1.09 in assay [2] (setting [6]). Moreover, in assay [3], the activity remaining was 107% (inactive). For the same compound, the luciferase signal in assay [4] was 48 AU (inactive).
As to `COc1ccc(/C=C/c2cc(O)cc(O)c2)cc1`, in assay [1], the inhibition was 16.8% (inactive). In addition, in assay [2], the red/green cell ratio (normalised) was 1.08 (inactive). Besides, the results for the normalised cell number in assay [2] (setting [5]) and in assay [2] (setting [6]) were 0.95 and 1.03, respectively. In addition, the activity remaining in assay [3] is 103% (inactive). Besides, the luciferase signal in assay [4] is 176 AU (inactive).
Regarding `COc1cc2occc2c2oc(=O)ccc12`, in assay [1], the inhibition was 11.9% (inactive). The red/green cell ratio (normalised) in assay [2] is 1.13 (inactive). Moreover, the values for the normalised cell number in assay [2] (setting [5]) and in assay [2] (setting [6]) were 1 and 1.14, respectively. The activity remaining in assay [3] was 121% (inactive). Besides, in assay [4], the luciferase signal is 84 AU (inactive).
On to `COc1cc([C@@H]2c3cc4c(c(O)c3C[C@H]3COC(=O)[C@@H]32)OCO4)cc(OC)c1OC`, for which the inhibition in assay [1] is -17.8% (inactive). Also, the red/green cell ratio (normalised) in assay [2] is 0.83 (inactive). The normalised cell number in assay [2] (setting [5]) was 0.2; in assay [2] (setting [6]), 0.16. In addition, the activity remaining in assay [3] is 116% (inactive). Further, the luciferase signal in assay [4] was 16 AU (inactive).
